From PubChem BioAssay
Calls of active or inactive are those of the source.

Legend:
[1] = small molecules captured by biotinylated probe aFSTL3 – biochemical, small-molecule microarray, fluorescence 635/667, stem cell growth factor project, primary screen (AID 1064); conditions: higher = more signal;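 also: measures binding of the biotinylated anti-FSTL3 antibody to printed compounds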
[2] = binders from COS7 lysate, DM2A8 probe, primary screen, torsin A project, cell lysate, small-molecule microarray, fluorescence 635/667 (AID 1065); conditions: higher = more signal, COS7 lysate expressing mutant human TOR1A
[3] = small molecules captured by biotinylated probe aFGF2 – biochemical, small-molecule microarray, fluorescence 635/667, stem cell growth factor project, primary screen (AID 1067); conditions: higher = more signal;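 also: measures binding of biotinylated aFGF2 protein to printed compounds on slides; z-score merges feature fluorescence and signal-to-noise across triplicate slides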
[4] = small molecules captured by biotinylated probe aFGF10 – biochemical, small-molecule microarray, fluorescence 635/667, stem cell growth factor project, primary screen (AID 1071); conditions: higher = more signal;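 also: score merges 667 nm spot intensity and signal to noise from triplicate slides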
[5] = target: Neurogenic locus notch homolog protein 2 (Homo sapiens) (UniProt Q04721); test: small molecules binding Notch2 protein – biochemical, small-molecule microarray, 635 nm fluorescence, stem cell growth factors, primary screen (AID 1073); conditions: higher = more signal
[6] = target: Pro-neuregulin-1, membrane-bound isoform (Homo sapiens) (UniProt Q02297); test: small molecules binding neuregulin-1 protein – biochemical, small-molecule microarray, fluorescence 635/667, psychiatric disease protein project, primary screen (AID 1075); conditions: NRG1 binding, 635 nm fluorescence, higher = more signal;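 also: score combines 667 nm spot fluorescence with signal to noise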
Chain of Pro-neuregulin-1, membrane-bound isoform (Homo sapiens) (Q02297 whole entry, looked up, the tested form may be a part, canonical isoform): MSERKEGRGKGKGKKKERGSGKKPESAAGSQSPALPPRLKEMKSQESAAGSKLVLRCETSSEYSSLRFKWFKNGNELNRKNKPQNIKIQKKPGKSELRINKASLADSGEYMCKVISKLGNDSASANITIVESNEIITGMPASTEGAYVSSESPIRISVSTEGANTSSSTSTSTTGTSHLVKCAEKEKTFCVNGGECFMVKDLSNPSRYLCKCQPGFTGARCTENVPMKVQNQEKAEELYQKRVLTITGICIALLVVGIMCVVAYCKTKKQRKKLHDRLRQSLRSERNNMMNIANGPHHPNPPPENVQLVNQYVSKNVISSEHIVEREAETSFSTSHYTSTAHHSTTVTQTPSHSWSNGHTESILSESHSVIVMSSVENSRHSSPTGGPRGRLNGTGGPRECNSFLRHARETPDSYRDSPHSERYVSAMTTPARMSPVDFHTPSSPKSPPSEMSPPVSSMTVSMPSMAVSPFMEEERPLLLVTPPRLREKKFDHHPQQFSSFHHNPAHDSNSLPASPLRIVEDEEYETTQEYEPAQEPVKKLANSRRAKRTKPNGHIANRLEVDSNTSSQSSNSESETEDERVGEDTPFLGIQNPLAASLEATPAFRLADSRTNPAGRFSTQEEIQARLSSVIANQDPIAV

[7] = tested on: Neuregulin-1 EGF-like domain; test: small molecules binding NRG1 EGF domain – biochemical, small-molecule microarray, 635 nm fluorescence, primary screen (AID 1081); conditions: higher = more signal;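 also: binding of the protein to compounds printed on small-molecule microarray slides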
[8] = FRG1 expression reporter modulators in myotubes – cell-based, C2C12 myotubes, firefly/Renilla luciferase, luminescence, FRG1 inhibition for FSHD, primary screen (AID 1084); conditions: FRG1 promoter luciferase, higher = more signal, called active from +8 up or from −8 down
[9] = small molecules captured by biotinylated probe aFST – biochemical, small-molecule microarray, fluorescence 635/667, stem cell growth factor project, primary screen (AID 1086); conditions: higher = more signal;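 also: score merges 667 nm fluorescence with signal-to-noise of each printed compound spot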
[10] = binders of probe aHhip on microarray, primary screen, stem cell growth factor project, biochemical, small-molecule microarray, fluorescence 635/667 (AID 1087); conditions: higher = more signal;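 also: score merges spot fluorescence at 667nm with spot signal to noise ratio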
[11] = tested on: PRMT1 (protein arginine N-methyltransferase 1); test: small molecules binding arginine methyltransferase PRMT1 – biochemical, small-molecule microarray, 635 nm fluorescence, primary screen (AID 1088); conditions: higher = more signal;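 also: binding of Prmt1 protein to compounds spotted on small-molecule microarray slides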
[12] = growth effects on S. cerevisiae YJM789 – YJM789 clinical isolate, OD600, 24 h, basal, primary screen (AID 1089); conditions: higher = more signal, called active from +8 up or from −8 down;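 also: growth of clinical yeast isolate S. cerevisiae YJM 789 seeded 1000 cells per well; test concentration not given here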
[13] = S. pombe growth modifiers, basal conditions – strain 972, OD600, 24 h, no modulator, primary screen (AID 1090);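 also: basal condition with compound alone and no growth modifier present; test concentration not given here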; conditions: S. pombe 972 growth, higher = more signal, called active from +8 up or from −8 down
[14] = budding yeast growth modifiers under rapamycin – strain BY4716, OD600, 96 h, primary screen (AID 1091); also: test concentration not given here; conditions: S. cerevisiae BY4716 + rapamycin, higher = more signal, called active from +8 up or from −8 down
[15] = target: Torsin-1A-interacting protein 2 (Homo sapiens) (UniProt Q8NFQ8); test: small molecules binding lysate-expressed LULL1 – cell lysate, human LULL1 lysate, 635/667 nm fluorescence, primary screen (AID 1092); conditions: small-molecule microarray, hLULL1 lysate binding, 635 nm fluorescence; higher = more signal;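 also: probe is lysate of COS7 cells overexpressing human LULL1; score merges per-feature 667 nm fluorescence with signal-to-noise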
Chain of Torsin-1A-interacting protein 2 (Homo sapiens) (Q8NFQ8 whole entry, looked up): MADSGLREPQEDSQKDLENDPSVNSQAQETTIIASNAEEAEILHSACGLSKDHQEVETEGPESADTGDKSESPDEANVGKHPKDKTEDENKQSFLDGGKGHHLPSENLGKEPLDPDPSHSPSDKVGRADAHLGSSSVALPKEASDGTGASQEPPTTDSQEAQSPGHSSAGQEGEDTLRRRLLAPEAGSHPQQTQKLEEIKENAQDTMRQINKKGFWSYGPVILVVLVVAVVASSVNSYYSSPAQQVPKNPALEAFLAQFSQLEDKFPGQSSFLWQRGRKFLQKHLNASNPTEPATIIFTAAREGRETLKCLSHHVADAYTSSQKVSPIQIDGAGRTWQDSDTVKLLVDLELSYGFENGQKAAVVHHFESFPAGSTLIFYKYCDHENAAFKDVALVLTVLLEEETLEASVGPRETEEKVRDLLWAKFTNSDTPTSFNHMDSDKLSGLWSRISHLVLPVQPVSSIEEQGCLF

[16] = optical density change of DRC41 E. coli – strain DRC41, OD650, 24 h, E. coli filamentation project, primary screen (AID 1093);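 also: MC1000 strain lacking acrAB efflux and sulA so SOS filamentation is blocked; test concentration not given here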; conditions: E. coli DRC41 growth, higher = more signal, called active from +8 up or from −8 down
[17] = probe aLefty2 binding to arrayed compounds – biochemical, biotinylated probe, 635/667 nm fluorescence, primary screen (AID 1094); conditions: small-molecule microarray, higher = more signal;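 also: score merges spot fluorescence near 667 nm with spot signal-to-noise ratio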
[18] = tested on: Noggin (protein binding on small-molecule microarray); test: small molecules binding Noggin protein – biochemical, 635/667 nm fluorescence, primary screen (AID 1095); conditions: 635 nm fluorescence, higher = more signal;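 also: score merges 667 nm feature fluorescence with signal to noise over triplicate slides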
[19] = target: Neurogenic locus notch homolog protein 3 (Homo sapiens) (UniProt Q9UM47); test: small molecules binding NOTCH3 protein – biochemical, 635/667 nm fluorescence, primary screen (AID 1096); conditions: small-molecule microarray, 635 nm fluorescence, higher = more signal
Chain of Neurogenic locus notch homolog protein 3 (Homo sapiens) (Q9UM47 whole entry, looked up): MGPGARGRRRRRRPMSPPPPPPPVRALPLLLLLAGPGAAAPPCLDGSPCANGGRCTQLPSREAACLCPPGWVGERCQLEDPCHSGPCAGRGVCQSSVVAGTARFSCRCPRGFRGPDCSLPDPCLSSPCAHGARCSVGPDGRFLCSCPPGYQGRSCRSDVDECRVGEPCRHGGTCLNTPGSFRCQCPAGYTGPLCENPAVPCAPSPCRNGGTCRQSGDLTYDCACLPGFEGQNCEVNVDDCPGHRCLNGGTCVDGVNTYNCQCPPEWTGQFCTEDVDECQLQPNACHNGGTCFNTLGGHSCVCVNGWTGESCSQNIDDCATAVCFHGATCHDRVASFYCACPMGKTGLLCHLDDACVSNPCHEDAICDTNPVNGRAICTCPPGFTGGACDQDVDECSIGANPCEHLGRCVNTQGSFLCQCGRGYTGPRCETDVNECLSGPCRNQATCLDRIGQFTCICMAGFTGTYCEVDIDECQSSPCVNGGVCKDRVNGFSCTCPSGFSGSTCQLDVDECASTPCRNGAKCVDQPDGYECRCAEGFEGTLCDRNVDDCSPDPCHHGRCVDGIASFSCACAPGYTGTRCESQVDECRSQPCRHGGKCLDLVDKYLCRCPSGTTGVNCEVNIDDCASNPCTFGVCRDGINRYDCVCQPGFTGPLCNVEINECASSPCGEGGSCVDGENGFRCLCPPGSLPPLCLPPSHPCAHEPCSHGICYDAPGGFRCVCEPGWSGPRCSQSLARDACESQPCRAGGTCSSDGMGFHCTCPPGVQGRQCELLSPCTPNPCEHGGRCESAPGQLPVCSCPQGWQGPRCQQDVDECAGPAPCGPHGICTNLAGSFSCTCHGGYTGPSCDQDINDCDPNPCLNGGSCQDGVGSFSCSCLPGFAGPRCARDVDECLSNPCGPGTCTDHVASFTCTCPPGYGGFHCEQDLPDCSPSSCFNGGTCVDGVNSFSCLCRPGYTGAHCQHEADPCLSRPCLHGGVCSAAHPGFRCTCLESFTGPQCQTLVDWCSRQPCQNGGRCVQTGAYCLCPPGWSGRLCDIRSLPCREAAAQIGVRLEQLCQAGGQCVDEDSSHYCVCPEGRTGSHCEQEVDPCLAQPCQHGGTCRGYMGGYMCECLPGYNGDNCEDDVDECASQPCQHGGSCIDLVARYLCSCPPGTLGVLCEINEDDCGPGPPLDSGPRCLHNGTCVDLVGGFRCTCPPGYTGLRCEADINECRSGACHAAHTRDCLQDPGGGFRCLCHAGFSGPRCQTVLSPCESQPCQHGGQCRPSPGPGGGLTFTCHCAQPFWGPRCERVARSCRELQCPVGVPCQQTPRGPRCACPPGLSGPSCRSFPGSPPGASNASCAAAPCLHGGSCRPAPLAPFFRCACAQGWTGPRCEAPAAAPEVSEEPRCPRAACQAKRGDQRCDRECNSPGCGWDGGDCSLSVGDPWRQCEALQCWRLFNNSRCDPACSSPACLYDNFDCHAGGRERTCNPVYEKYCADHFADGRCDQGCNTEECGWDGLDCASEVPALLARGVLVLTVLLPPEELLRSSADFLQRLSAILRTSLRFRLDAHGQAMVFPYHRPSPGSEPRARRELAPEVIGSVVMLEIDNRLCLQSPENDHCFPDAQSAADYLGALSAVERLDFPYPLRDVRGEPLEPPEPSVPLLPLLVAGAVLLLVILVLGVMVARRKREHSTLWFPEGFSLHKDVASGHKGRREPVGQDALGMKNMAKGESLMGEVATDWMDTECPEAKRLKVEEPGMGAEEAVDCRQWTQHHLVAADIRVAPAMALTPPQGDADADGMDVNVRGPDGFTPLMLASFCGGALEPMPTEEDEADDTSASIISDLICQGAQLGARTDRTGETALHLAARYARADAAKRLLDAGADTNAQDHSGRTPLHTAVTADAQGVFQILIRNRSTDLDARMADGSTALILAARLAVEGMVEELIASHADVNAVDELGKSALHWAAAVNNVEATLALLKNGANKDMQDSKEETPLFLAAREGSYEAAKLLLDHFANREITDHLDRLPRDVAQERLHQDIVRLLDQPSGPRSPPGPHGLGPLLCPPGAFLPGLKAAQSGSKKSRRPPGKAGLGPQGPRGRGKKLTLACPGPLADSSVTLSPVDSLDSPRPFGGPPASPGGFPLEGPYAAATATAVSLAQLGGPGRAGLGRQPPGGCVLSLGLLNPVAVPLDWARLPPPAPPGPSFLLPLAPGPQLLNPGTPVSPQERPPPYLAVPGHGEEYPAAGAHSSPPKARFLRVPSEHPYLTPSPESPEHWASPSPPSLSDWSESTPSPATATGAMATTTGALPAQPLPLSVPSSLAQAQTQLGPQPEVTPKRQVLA

[20] = probe aEGFR binding to arrayed compounds – biochemical, biotinylated probe, 635/667 nm fluorescence, primary screen (AID 1097); conditions: small-molecule microarray, higher = more signal;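 also: probe is a biotinylated anti-EGFR antibody binding compounds printed on slides; score combines fluorescence near 667 nm and signal to noise of each spot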

Row | Compound | composite z-score [1] | composite z-score [2] | composite z-score [3] | composite z-score [4] | composite z-score [5] | composite z-score [6] | composite z-score [7] | z-score [8] | composite z-score [9] | composite z-score [10] | composite z-score [11] | z-score [12] | z-score [13] | z-score [14] | composite z-score [15] | z-score [16] | composite z-score [17] | composite z-score [18] | composite z-score [19] | composite z-score [20]
1 | C=CCC(OC(C)=O)[C@@H]1[C@@H](N(Cc2ccc(-c3cccc(C(F)(F)F)c3)o2)C(=O)c2ccc(C)cc2)c2cc(OCCCO)ccc2N1C(=O)c1ccc2ccccc2c1 (stereo not given in full) | -0.302 | 0.462 | 0.0002 | 0.298 | -0.204 | -0.0678 | 0.273 | 0.0925 (inactive) | 0.0494 | 0.0749 | 0.128 | 0.488 (inactive) | 0.668 (inactive) | 0.742 (inactive) | 0.407 | 1.14 (inactive) | -0.138 | 0.485 | 0.313 | -0.125
2 | CN(C)CCCNC(=O)[C@@]1(C)c2ccccc2C(=O)N(Cc2ccccc2)[C@H]1c1ccc(CO)cc1 | 1.2 | -0.333 | -0.116 | -0.305 | -0.675 | 1.62 | 0.562 | -0.839 (inactive) | -0.0584 | -0.0074 | 0.988 | -0.466 (inactive) | -0.505 (inactive) | -0.577 (inactive) | 2.82 | 1.16 (inactive) | 0.151 | 0.0474 | -0.652 | -0.0639
3 | COC(=O)[C@@]1(Cc2ccc(F)cc2)[C@H]2c3cc(C(=O)N4CCCC4)n(CCN4CNCC4=O)c3C[C@H]2CN1C(=O)c1ccccc1 | 0.144 | 1.56 | 0.0732 | 0.132 | 1.26 | 1.07 | 1.35 | 4.7 (inactive) | 1.26 | 0.178 | 1.2 | 0.614 (inactive) | -0.198 (inactive) | 0.316 (inactive) | 3.97 | -0.151 (inactive) | 0.459 | 0.46 | 0.842 | 0.118
4 | CCCCC(O)C1C=CC2C(=O)N(c3ccccc3)C(=O)C2N1Nc1ccc(C(C)C)cc1 (stereo not given) | -0.158 | -0.534 | 0.0662 | 0.47 | 1.44 | 1.85 | 0.697 | -0.875 (inactive) | 1.13 | -0.217 | 1.37 | 0.603 (inactive) | -0.582 (inactive) | 0.0624 (inactive) | 3.01 | -1.32 (inactive) | -0.122 | 0.49 | 1.03 | -0.067
5 | COc1ccc([Si](C)(C)[C@H]2[C@H](CCO)O[C@@]3(C(=O)N(Cc4cccc(N5C(=O)COc6ccccc65)c4)c4ccccc43)[C@@H]2C)cc1 | 0.295 | 0.15 | -0.0877 | 0.126 | -0.298 | 0.727 | 0.828 | -2.07 (inactive) | -0.203 | -0.333 | 0.911 | 1.5 (inactive) | -0.845 (inactive) | 16.8 (active) | 0.795 | 1.98 (inactive) | -0.0021 | 0.164 | 0.14 | -0.148
6 | C=CC1c2cc(O)c(OC)cc2CCN1Cc1cc2c(cc1Br)OCO2 (stereo not given) | 1.54 | 1.07 | -0.101 | -0.15 | -0.322 | 1.19 | 1.22 | -0.454 (inactive) | 0.221 | -0.132 | 1.25 | -17.7 (active) | -19.8 (active) | -1.33 (inactive) | 2.51 | -2 (inactive) | 0.386 | 0.289 | 0.435 | -0.132
7 | CC(C)(C)OC(=O)CC[C@]1(C(=O)NCc2ccccc2)N=C(c2ccc(OCCCO)cc2)O[C@H]1c1ccccc1CN=[N+]=[N-] | -0.0386 | 0.357 | 0.119 | 0.618 | 1.55 | 1.22 | 1.31 | -2.07 (inactive) | 1.48 | -0.0296 | 1.54 | 0.133 (inactive) | 0.0256 (inactive) | 0.176 (inactive) | 3.46 | 0.868 (inactive) | 0.214 | 1.2 | 1.05 | 0.134
8 | COCCOC(=O)N1C(=O)[C@@]2(c3cc(C#CCCO)ccc31)[C@H](C(=O)Nc1nc3ccccc3s1)[C@H]1C(=O)O[C@H](c3ccccc3)[C@H](c3ccccc3)N1[C@@H]2c1ccccc1OCCO | -0.224 | 0.53 | 0.0293 | 0.802 | 1.29 | 0.95 | 1.32 | 1.23 (inactive) | 0.745 | 0.153 | 1.54 | 2.53 (inactive) | 1.7 (inactive) | 3.64 (inactive) | 2.81 | -0.0236 (inactive) | -0.116 | 0.6 | 1.09 | -0.0828
9 | CC(C)C[C@@H]1NC(=O)[C@@H]2C[C@H](C(=O)NCCCCCN)[C@H](c3ccc(O)cc3)N2C1=O | 0.347 | 0.174 | -0.0909 | 0.335 | 0.727 | 1.26 | 1.3 | -0.375 (inactive) | 0.371 | 0.0854 | 1.57 | 0.563 (inactive) | 0.32 (inactive) | 0.965 (inactive) | 2.57 | -0.687 (inactive) | -0.109 | 1.47 | 0.894 | -0.0078
10 | Cc1ccc(S[C@]2(C(=O)O)CC(=O)N(Cc3cc(C(F)(F)F)cc(C(F)(F)F)c3)[C@@H]2c2ccc(CO)cc2)cc1 | 0.591 | -0.378 | -0.175 | -1.71 | -2.43 | 0.203 | 0.406 | 0.0661 (inactive) | -0.395 | -0.464 | -0.224 | 0.952 (inactive) | -0.539 (inactive) | -0.0248 (inactive) | 1.53 | -1.17 (inactive) | -0.142 | -1.6 | -2.63 | -0.373
